Data on 33 compounds can be found in PubChem BioAssay (Tox21).

Records with an inconclusive call do not appear. A call without a number means that no potency is given here. Unmarked numbers belong to inactive results. Calls of active or inactive are those of the source. Calls follow the shape of the dose curve; as a rule, active = well fitted inhibition curve with a large enough effect in the repeat runs; inconclusive = weak or mixed curves; inactive = no such curve, though single readings can be large or run the other way.
Potency is read from the fitted curve at half-maximal effect.

Chain of Cytochrome P450 3A4 (Homo sapiens) (P08684 whole entry, looked up): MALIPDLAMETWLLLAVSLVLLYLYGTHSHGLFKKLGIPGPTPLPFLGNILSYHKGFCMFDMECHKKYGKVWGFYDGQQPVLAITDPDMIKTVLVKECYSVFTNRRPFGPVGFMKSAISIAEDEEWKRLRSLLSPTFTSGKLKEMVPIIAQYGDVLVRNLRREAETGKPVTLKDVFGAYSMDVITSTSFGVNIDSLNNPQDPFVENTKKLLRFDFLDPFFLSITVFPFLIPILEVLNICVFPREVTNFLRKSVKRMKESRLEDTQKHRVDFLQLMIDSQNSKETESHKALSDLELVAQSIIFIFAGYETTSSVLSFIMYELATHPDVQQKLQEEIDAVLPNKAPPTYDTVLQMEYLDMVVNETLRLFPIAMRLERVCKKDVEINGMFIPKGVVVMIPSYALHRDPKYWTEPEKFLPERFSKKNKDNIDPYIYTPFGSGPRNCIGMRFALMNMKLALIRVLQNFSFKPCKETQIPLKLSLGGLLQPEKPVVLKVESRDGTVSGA

The target in this assay is Cytochrome P450 3A4 (Homo sapiens) (UniProt P08684). Briefly: Cytochrome P450 Family 3 Subfamily A Member 4 (CYP3A4) small molecule antagonists: luciferase reporter qHTS assay (AID 1671201). Also: nearly all actives have a fitted effect of over 50% in size. The settings on record: P450-Glo CYP3A4 enzyme, luciferin luminescence, 1 h; series mostly up to 115 µM. The method, boiled down:
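Enzyme and proluciferin substrate are mixed with test chemicals for 10 min, then NADPH regeneration system drives turnover for 1 h at room temperature. A detection reagent halts the reaction; luminescence after 20 min gives relative activity.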
On the technique in general: Reporter assays use an easily measured gene product as a stand-in for the process of interest.
As to `O=C1OCc2ccccc21`, the Potency result is “inactive”. Turning to `CCCCCCCCOC(=O)c1cc(O)c(O)c(O)c1`, the Potency was 35.6 µM (active).

On to `CC/C=C\C/C=C\C/C=C\CCCCCCCC(=O)OC`, for which the Potency is 20 µM (active). As for `CC1=C(/C=C/C(C)=C/C=C/C(C)=C\C(=O)O)C(C)(C)CCC1`, the Potency was 22.5 µM (active). Consider `CC(Cc1ccc(O)c(O)c1)C(C)Cc1ccc(O)c(O)c1` (stereo not drawn), for which the Potency is 35.6 µM (active). Regarding `COCCC(=O)OC`, the Potency entry was “inactive”. For the compound `C/C=C/C(=O)OCC(C)C`, the Potency result was “inactive”. For the compound `COc1c(Br)cc(Br)c(C)c1Br`, the Potency result was “inactive”.

In the case of `CCCCC/C=C\C=C\C(=O)OCC`, the Potency is 16.6 µM (active).

As for `CC(C=O)c1ccccc1` (stereo not drawn), the Potency entry is “inactive”. The same measure, in the same setting: in the case of `Cc1ccc2nc(-c3ccc(N)cc3)sc2c1S(=O)(=O)O` it was “inactive”; in that of `Cn1ccnc1`, “inactive”; in that of `Cc1ccc(Cl)c(N)c1Cl`, “inactive”.

In the case of `CC(C)(C)c1cc(CCC(=O)OCCSCCOC(=O)CCc2cc(C(C)(C)C)c(O)c(C(C)(C)C)c2)cc(C(C)(C)C)c1O`, the Potency is 4.9 µM (active). On the same count and under the same terms, with `Cc1ccc2sc3cccc(C)c3c2c1` the entry was “inactive”; with `Cc1ccc(N=Nc2c(O)ccc3ccccc23)c(C)c1`, “inactive”.

With `COC(=O)c1ccc([N+](=O)[O-])cc1`, the Potency result is “inactive”.

With `O=C1CCCCCCCCCCCCCC1`, the Potency was 35.6 µM (active).

For `CC1CCC(C(C)(C)O)CC1` (stereo not drawn), the Potency result is “inactive”. On the same count and under the same terms, in the case of `Cc1cc(Br)ccc1NC(=O)CCl` it was “inactive”. As to `c1ccc(-c2ccccc2-c2ccccc2)cc1`, the Potency entry was “inactive”. Turning to `CN1CCN(C)CC1`, the Potency entry was “inactive”. Consider `O=C1CCC/C=C\CCCCCCCCCC1`, for which the Potency was 31.7 µM (active). For the compound `CCNc1nc(NC(C)(C)C)nc(OC)n1`, the Potency result is “inactive”. Regarding `Cc1ccc(S(=O)(=O)C(I)I)cc1`, the Potency is 39.9 µM (active). With `C=C[Si](C)(C)Cl`, the activity change, negative = inhibition was 0.89% [at 10.5 µM]. As to `COc1cc(/C=C/C(=O)CC(=O)/C=C/c2ccc(O)c(OC)c2)ccc1O`, the Potency was 10.1 µM (active). As to `O[Si](c1ccccc1)(c1ccccc1)c1ccccc1`, the Potency result was “inactive”. Consider `O=C(Nc1ccc([N+](=O)[O-])cc1)Nc1ccc([N+](=O)[O-])cc1` (tested in a mixture with another compound), for which the Potency result was “inactive”. The same measure, in the same setting: with `N#CCCOCCC#N` the entry was “inactive”; with `CCOC(=O)OC(=O)OCC`, “inactive”. For `CCCCCCCCCCCCS(=O)(=O)Cl`, the activity change, negative = inhibition is -1.36% [at 23.6 µM]. As to `c1ccc2c(c1)-c1ccc3ccc4cccc5cc-2c1c3c45`, the Potency result is “inactive”.
